According to PubChem BioAssay (NCATS):
Activity calls are given as the source filed them. The call rests on the fitted dose curve; in most records, active means well fitted curve in the direction sought with a large enough effect (not every such curve was filed as active); inconclusive means small, poorly fitted or top-dose-only effect, or effect the other way, or another doubt; inactive means no such curve, though single readings can be large or run the other way.

The compounds below were run against Pyruvate kinase PKM (Homo sapiens) (UniProt P14618) (assay: qHTS Assay for Activators of Human Muscle Pyruvate Kinase (AID 954)). Conditions: purified human muscle pyruvate kinase, luciferase-coupled luminescence, 1 h; series mostly up to 57.5 µM.
Pyruvate kinase PKM (Homo sapiens), sequence (P14618 whole entry, looked up): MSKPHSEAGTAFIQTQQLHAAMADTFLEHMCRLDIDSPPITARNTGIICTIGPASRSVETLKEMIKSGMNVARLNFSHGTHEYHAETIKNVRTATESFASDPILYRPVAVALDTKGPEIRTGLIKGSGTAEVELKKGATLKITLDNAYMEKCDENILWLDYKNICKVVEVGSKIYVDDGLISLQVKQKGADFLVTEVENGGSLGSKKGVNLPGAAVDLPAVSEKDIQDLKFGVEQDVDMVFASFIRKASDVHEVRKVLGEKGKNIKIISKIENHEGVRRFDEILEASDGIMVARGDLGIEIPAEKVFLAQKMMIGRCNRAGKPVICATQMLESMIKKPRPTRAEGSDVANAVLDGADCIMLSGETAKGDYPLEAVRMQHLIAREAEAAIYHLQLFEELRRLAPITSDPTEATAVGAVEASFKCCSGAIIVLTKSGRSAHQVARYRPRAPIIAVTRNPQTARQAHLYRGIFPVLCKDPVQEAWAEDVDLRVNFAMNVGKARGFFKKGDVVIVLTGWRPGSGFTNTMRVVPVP
Protocol: NIH Molecular Libraries Screening Centers Network [MLSCN]
NIH Chemical Genomics Center [NCGC]
Wael M. Rabeh, Lyudmila Nedyalkova and Hee-Wan Park [Structural Genomics Consortium, 100 College St. Toronto, Ontario, Canada]
Human pyruvate kinase muscle 2 enzyme was supplied as a highly purified (>95% pure) preparation by the Structural Genomics Consortium in Toronto (Ontario, Canada) and was assayed for its ability to generate ATP from ADP using phosphoenolpyruvate (PEP) as a substrate. ATP generation was detected in a coupled reaction by luciferase-mediated luminescence, an ATP-dependent process. Pyruvate kinase substrates, PEP and ADP, were present in the assay at Km and approximately […]-fold below Km respectively. The enzyme was assayed at an intermediate level of activity to screen for inhibitors and activators.
NCGC Assay Protocol Summary:
Three uL of substrate mix (final concentration, 50 mM imidazole pH 7.2, 50 mM KCl, 7 mM MgCl2, 0.5 mM PEP, 0.1 mM ADP, 0.01% Tween 20, 0.05% BSA) was dispensed into 1536 well plates. 23 nL of compound were delivered by a pin tool and 1 uL of enzyme mix (final concentration, 0.1 nM pyruvate kinase, 50 mM imidazole pH 7.2, 0.05% BSA) was added. Plates were incubated at room temperature for 1 hour. Two uL of detection and kinase stop mix (PKLight, Cambrex) was added, the plates centrifuged, and luminescence read by a ViewLux (Perkin Elmer) at 5 second exposure/plate. Data were normalized to the uninhibited and AC100 inhibition (no enzyme or 110 uM N-methyl-2,3-diphenyl-1,2,4-thiadiazol-5-imine; CID: 682802; LOPAC-S-4063). To monitor activation, 0.3 nM pyruvate kinase was included in one control column.
`CCCN1CCO[C@@H]2c3cc(O)ccc3OC[C@H]21` was tested, and the outcome was “inactive”.
For `Cc1nccc2c1[nH]c1ccccc12`, the outcome was “inactive”.
With `O=C(O)Cc1cnc[nH]1` the outcome was “inactive”.
`COc1ccc2c(c[n+](C)c3c4cc5c(cc4ccc23)OCO5)c1OC` was tested, and the outcome was “inactive”.
With `Cc1c(C(=O)c2cccc3ccccc23)c2cccc3c2n1[C@H](CN1CCOCC1)CO3` the outcome was “inactive”.
With `C[C@]12N[C@H](Cc3ccccc31)c1ccccc12` the outcome was “inactive”.
In the case of `NCCc1c[nH]c2ccccc12`, the outcome is reported as “inactive”.
`O=C1CCCN1CC#CCN1CCCC1` was tested, and the outcome was “inactive”.
`CC(C)Oc1cccnc1N(C)C1CCN(Cc2ccccc2)CC1` was tested, and the outcome was “inactive”.
`O=C(O)CC[N+](=O)[O-]` was tested, and the outcome was “inactive”.
For `CCCCc1ccc(C(=O)O)nc1`, the outcome was “inactive”.
`CCCN1CCC[C@H](c2cccc(O)c2)C1` was tested, and the outcome was “inactive”.
`Cc1nc(-c2ccc(-c3ccc(C(=O)N4CCc5cc6c(cc54)C4(CCN(C)CC4)CO6)cc3)c(C)c2)no1` was tested, and the outcome was “inactive”.
For `NC(=NCCC[C@H](N)C(=O)O)N[N+](=O)[O-]`, the outcome was “inactive”.
`c1ccc2sc(C3(N4CCCCC4)CCCCC3)cc2c1` was tested, and the outcome was “inactive”.
With `CNCCc1c[nH]c2ccc(O)cc12` the outcome was “inactive”.
`C#CCOC(=O)C1=CCCN(C)C1` was tested, and the outcome was “inactive”.
`C[C@@H]1O[C@H](C[N+](C)(C)C)C[C@H]1O` was tested, and the outcome was “inactive”.
In the case of `CC(=O)NCCc1c[nH]c2ccccc12`, the outcome is reported as “inactive”.
For `S=C(NC1CCCCC1)N1CCC(c2cnc[nH]2)CC1`, the outcome was “inactive”.
With `NCCc1c[nH]c2ccc(O)cc12` the outcome was “inactive”.
For `Cn1cnc(CCN)c1`, the outcome was “inactive”.
For `Clc1cnc(Oc2ccc(Oc3ncc(Cl)cc3Cl)cc2)c(Cl)c1`, the outcome was “inactive”.
`CCCN(CCC)[C@@H]1CCc2ccc(O)cc2C1` was tested, and the outcome was “inactive”.
In the case of `CN[C@@H]1C[C@@H](c2ccc(Cl)c(Cl)c2)c2ccccc21`, the outcome is reported as “inactive”.
For `CC[C@@]1(O)C(=O)OCc2c1cc1n(c2=O)Cc2cc3ccccc3nc2-1`, the outcome was “inactive”.
With `NCc1cc(=O)[nH]o1` the outcome was “inactive”.
`c1ccc(CCCN2CCN(CCOC(c3ccccc3)c3ccccc3)CC2)cc1` was tested, and the outcome was “inactive”.
In the case of `CC1=NN=C(c2ccc(N)cc2)c2cc3c(cc2C1)OCO3`, the outcome is reported as “inactive”.
With `NC(N)=NOCCC(N)C(=O)O` (stereo unspecified) the outcome was “inactive”.
For `CNCCc1ccc(O)c(O)c1`, the outcome was “inactive”.
